This passage reports growth results from PubChem BioAssay (NCI).

What all share (test): NCI-60 one-dose screen, 48 h (100 = growth as untreated, 0 = no growth, -100 = all killed)
One assay has as its system HOP-92 NSCLC. The note with it: 10 µM unless noted.
Another assay concerns COLO 205 colon. Conditions: 10 µM.
Another assay relates to MALME-3M melanoma. The note with it: 10 µM unless noted.
In another assay the test system is HCT-15 colon. Conditions: 10 µM.
Another assay has as its system SK-MEL-5 melanoma. Conditions: 10 µM unless noted.
The subject of a further assay is LOX IMVI melanoma. Conditions: 10 µM unless noted.
The next assay has as its system EKVX NSCLC. Conditions: 10 µM unless noted.
The test system of a further assay is TK-10 renal. Conditions: 10 µM unless noted.
In the next assay the test system is CCRF-CEM leukemia. The note with it: 10 µM unless noted.
A further assay deals with MOLT-4 leukemia. The note with it: 10 µM.
The next assay concerns SR leukemia. The note with it: 10 µM.
In the next assay the test system is OVCAR-8 ovarian. The note with it: 10 µM unless noted.
A further assay concerns MDA-MB-435 melanoma. Conditions: 10 µM unless noted.
The test system of another assay is SNB-19 CNS. Conditions: 10 µM unless noted.
Another assay deals with SN12C renal. Conditions: 10 µM unless noted.
The next assay has as its system RPMI-8226 leukemia. The note with it: 10 µM unless noted.
The next assay deals with IGROV1 ovarian. Conditions: 10 µM.
The subject of the next assay is NCI-H522 lung. Conditions: 10 µM unless noted.
A further assay concerns HCC-2998 colon. Conditions: 10 µM unless noted.

Structures are written as SMILES. The panel holds about 83,000 compounds, 20% with a hit somewhere; the sample as a whole holds those more often.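 Assay: single dose, 48 h. Readout: percent growth (0 = no net growth; negative = cell death). Active: <10.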 Unmarked numbers belong to inactive results. Active and inactive are the calls of the source.

On to `Oc1ccc(O)c2c1C1(Cl)C(Cl)=C(Cl)C2(Cl)C1(Cl)Cl`, for which the growth in the assay on HOP-92 NSCLC is 12%; with COLO 205 colon, 72%; in the assay with MALME-3M melanoma it was 20%; in the assay on HCT-15 colon, 45.3%; in the assay with SK-MEL-5 melanoma, 42.3%; in the assay on LOX IMVI melanoma, 43.1%. The growth is 34.3% with EKVX NSCLC; 75.4% in the assay with TK-10 renal; 56.9% in the assay with CCRF-CEM leukemia; 54.3% in the assay with MOLT-4 leukemia; 34.9% in the assay on SR leukemia; 74% in the assay with OVCAR-8 ovarian. The growth with MDA-MB-435 melanoma is -3.33% (active).

`CC(=O)N(C)C1=Nc2ccc(Cl)cc2C(c2ccccc2)=[N+]([O-])C1`: the growth in the assay with HOP-92 NSCLC was 92.5%; in the assay with COLO 205 colon it was 105%; in the assay on MALME-3M melanoma, 121%; in the assay with HCT-15 colon, 108%; in the assay on SNB-19 CNS, 96.3%; with LOX IMVI melanoma it was 95.4%. Further, the growth is 115% with EKVX NSCLC; 97.2% in the assay on SN12C renal; 102% in the assay on TK-10 renal; 125% in the assay on CCRF-CEM leukemia; 113% in the assay with RPMI-8226 leukemia; 106% in the assay on IGROV1 ovarian. In the assay on MDA-MB-435 melanoma, the growth was 111%.

For `O1[As]2O[As]3O[As]1O[As](O2)O3`, the growth with HOP-92 NSCLC is -24.4% (active); in the assay on NCI-H522 lung, -63.4% (active); in the assay on MALME-3M melanoma it was -15% (active); with HCT-15 colon, -23.4% (active); with SNB-19 CNS it was -2.55% (active); in the assay on SK-MEL-5 melanoma, -91.5% (active). Besides, the growth with LOX IMVI melanoma is 0.399% (active); in the assay on EKVX NSCLC it was 5.14% (active); with SN12C renal it was 4.31% (active); in the assay on TK-10 renal, 3.92% (active); with CCRF-CEM leukemia, 13.1%; with MOLT-4 leukemia, 10.7%. In addition, the growth in the assay with RPMI-8226 leukemia was 15.1%; in the assay on OVCAR-8 ovarian, 4.6% (active); with IGROV1 ovarian, 14.6%; in the assay on MDA-MB-435 melanoma, 14.1%; in the assay with HCC-2998 colon, 23.3%.

As to `COc1ccc(C(c2ccc(OC)cc2)C(Cl)(Cl)Cl)cc1`, the growth with HOP-92 NSCLC was 63.9%; in the assay on NCI-H522 lung, 60%; in the assay with MALME-3M melanoma, 91.8%; in the assay on HCT-15 colon, 91.8%; in the assay with SK-MEL-5 melanoma, 80.2%; in the assay with EKVX NSCLC it was 95.7%. Besides, the growth in the assay with SN12C renal is 97.8%; with TK-10 renal, 90.3%; in the assay with CCRF-CEM leukemia, 55.6%; in the assay on MOLT-4 leukemia it was 85.8%; with SR leukemia it was 71.8%; in the assay on RPMI-8226 leukemia, 71.5%. Further, the growth is 86.7% in the assay on OVCAR-8 ovarian, 76.4% with IGROV1 ovarian, 72.4% in the assay on MDA-MB-435 melanoma and 94.4% in the assay with HCC-2998 colon.

In the case of `COC(=O)C[Se]C(=O)c1ccccc1OC(C)=O`, the growth with HOP-92 NSCLC is 93.3%; in the assay on COLO 205 colon, 46.7%; in the assay with MALME-3M melanoma, 69.9%; in the assay on HCT-15 colon, 46.4%; in the assay on SNB-19 CNS, 83.9%; with SK-MEL-5 melanoma it was 90.6%. The growth is 59.6% in the assay on LOX IMVI melanoma; 31.4% in the assay on EKVX NSCLC; 93.2% with SN12C renal; 93.1% in the assay on TK-10 renal; 76.6% in the assay with CCRF-CEM leukemia; 86% in the assay on MOLT-4 leukemia. In addition, the growth in the assay with SR leukemia is 20.7%; in the assay with RPMI-8226 leukemia it was 96%; with OVCAR-8 ovarian it was 45.4%; in the assay on IGROV1 ovarian it was 52%; with MDA-MB-435 melanoma it was 87.9%; with HCC-2998 colon, 62.1%.

With `[Cl][Hg][n]1cnc2c(Cl)c(Cl)c(Cl)cc21`, the growth in the assay on HOP-92 NSCLC is 116%; in the assay with NCI-H522 lung, 50.2%; in the assay with MALME-3M melanoma it was 97.6%; with SNB-19 CNS, 102%; in the assay on SK-MEL-5 melanoma it was 102%; with LOX IMVI melanoma, 79.6%. In addition, the growth with EKVX NSCLC was 81.7%; with SN12C renal it was 102%; in the assay on TK-10 renal, 108%; in the assay with CCRF-CEM leukemia, 102%; in the assay with MOLT-4 leukemia, 107%; in the assay on SR leukemia it was 80.1%. For the same compound, the growth with RPMI-8226 leukemia is 98.9%; in the assay with OVCAR-8 ovarian it was 101%; in the assay on IGROV1 ovarian, 99.7%; in the assay on MDA-MB-435 melanoma, 107%; in the assay with HCC-2998 colon it was 107%.

Take `O=C(O)c1[nH]c(=O)[nH]c(=O)c1F`: the growth in the assay with HOP-92 NSCLC is 106%; with NCI-H522 lung, 88.9%; in the assay on MALME-3M melanoma it was 113%; in the assay on SNB-19 CNS, 91.4%; with LOX IMVI melanoma, 84.6%; in the assay on EKVX NSCLC it was 121%. Besides, the growth is 96.3% in the assay on SN12C renal; 78.6% in the assay on TK-10 renal; 78.4% in the assay on CCRF-CEM leukemia; 73.7% in the assay with RPMI-8226 leukemia; 81.7% in the assay with OVCAR-8 ovarian; 95.1% in the assay on IGROV1 ovarian. Moreover, in the assay on HCC-2998 colon, the growth is 64.9%.

Regarding `OC1(c2ccccc2F)c2ccccc2C2=NCCN21` (centres undefined), the growth is 78.9% with HOP-92 NSCLC; 101% with COLO 205 colon; 97.2% with MALME-3M melanoma; 108% in the assay with HCT-15 colon; 108% in the assay with SNB-19 CNS; 94.6% in the assay on SK-MEL-5 melanoma. The growth in the assay with EKVX NSCLC is 97.8%; with TK-10 renal, 90.4%; with CCRF-CEM leukemia it was 93%; with MOLT-4 leukemia, 97.7%; with SR leukemia, 90.9%; with RPMI-8226 leukemia, 107%. Moreover, the growth was 104% in the assay with OVCAR-8 ovarian, 79.4% with IGROV1 ovarian, 110% with MDA-MB-435 melanoma and 100% in the assay on HCC-2998 colon.

On to `O=C1C=CC(=O)C2C1C1(Cl)C(Cl)=C(Cl)C2(Cl)C1(Cl)Cl` (centres undefined), for which the growth was 15.7% with HOP-92 NSCLC; 74.7% in the assay on COLO 205 colon; 49.2% with MALME-3M melanoma; 54.3% with HCT-15 colon; 73.8% in the assay on SNB-19 CNS; 47.5% in the assay on SK-MEL-5 melanoma. Moreover, the growth in the assay on LOX IMVI melanoma is 50.5%; in the assay with EKVX NSCLC, 41.3%; in the assay with SN12C renal it was 67.3%; in the assay with TK-10 renal it was 71.5%; with CCRF-CEM leukemia, 60.4%; with MOLT-4 leukemia, 59.5%. Further, the growth in the assay with SR leukemia is 36.5%; in the assay with RPMI-8226 leukemia it was 67.9%; in the assay with OVCAR-8 ovarian, 74.3%; in the assay on IGROV1 ovarian, 56.4%; in the assay with MDA-MB-435 melanoma, 3.15% (active).

Take `CCOCC1(CCc2ccccc2)C(=O)NC(=S)NC1=O`: the growth was 101% in the assay on HOP-92 NSCLC; 109% in the assay on COLO 205 colon; 138% in the assay with MALME-3M melanoma; 107% in the assay with HCT-15 colon; 105% in the assay with SNB-19 CNS; 116% with EKVX NSCLC. The growth in the assay with SN12C renal is 100%; with TK-10 renal, 115%; in the assay on CCRF-CEM leukemia, 100%; in the assay on SR leukemia, 92.7%; in the assay on RPMI-8226 leukemia, 104%; in the assay with OVCAR-8 ovarian, 107%. The results for the growth in the assay with IGROV1 ovarian and with MDA-MB-435 melanoma were 107% and 108%, respectively.
